Assay [1] deals with Staphylococcus aureus. Conditions: Concentration 32 ug.mL-1;; ASSAY_TEST Inhibition of Bacterial Growth; detection method Absorption (OD600); MEDIA CAMHB; plate type 384well; NBS; CORNING #3640; time 18 hr.
For assay [2], the system named is Escherichia coli. Particulars: Concentration 32 ug.mL-1;; ASSAY_TEST Inhibition of Bacterial Growth; detection method Absorption (OD600); MEDIA CAMHB; plate type 384well; NBS; CORNING #3640; time 18 hr.

Measured potencies and affinities stand elsewhere.

Usually Inhibition stands for the drop in the measured response relative to a control, in per cent. As to `COc1cc(NC(=O)Cn2nc3c(Sc4cccc(F)c4)nccn3c2=O)cc(OC)c1`, the results for the Inhibition in assay [1] and in assay [2] were 9.3% and -0.8%, respectively.
On to `COc1cccc(-n2ccn3c(SCc4ccc(Cl)cc4)nnc3c2=O)c1`, for which the Inhibition in assay [1] is recorded as -2.27%; in assay [2] it was 1.4%.
On to `COc1ccc(NC(=O)Cn2nc3c4cc(-c5ccc(C)c(C)c5)nn4ccn3c2=O)cc1Cl`, for which the Inhibition in assay [1] is given as -7.37%; in assay [2] it was 0.15%.
For `Cc1ccc2c(c1)N(C(=O)Cn1nc3ccc(SC(C)(C)C)nn3c1=O)CCO2`, in that order: 10.2% and -0.14%.
On to `Cc1cc2nn(CC(=O)NCc3ccco3)c(=O)n2c(Nc2ccc(C)c(F)c2)n1`, for which the Inhibition in assay [1] is 0.2%; in assay [2], -8.01%.
For `Cc1nnc2ccc(S(=O)(=O)N(Cc3ccc(Cl)cc3)c3cccc(F)c3)cn12`, in that order: 2.65% and -4.46%.
For `O=C(CSc1nnc2c(=O)n(-c3ccc(F)cc3)ccn12)N1CCN(c2ccc(F)cc2)CC1`, in that order: 9.4% and -2.88%.
The matching figures for `Cc1ccc(-c2cc3c4nn(CC(=O)Nc5ccccc5Br)c(=O)n4ccn3n2)cc1C`: 9.34% and -2.39%.
As for `O=C(Cn1nc2c(N3CCOCC3)nc3ccccc3n2c1=O)Nc1ccccc1Br`, the Inhibition in assay [1] is 3.23%; in assay [2] it was -2.52%.
The matching figures for `Cc1cccc(Oc2nc3ccccc3n3c(=O)n(CC(=O)Nc4ccc5c(c4)OCCO5)nc23)c1C`: 10.6% and -1.83%.
The matching figures for `COc1ccc(NC(=O)C(C)Sc2nnc3c(=O)n(-c4cccc(OC)c4)ccn23)cc1` (stereo not given): 6.45% and -9.09%.
`Cc1nnc2ccc(S(=O)(=O)N(Cc3ccc(F)cc3)c3ccc4c(c3)OCO4)cn12`: the values for the Inhibition in assay [1] and in assay [2] were 6.11% and -4.59%, respectively.
Consider `CCc1nnc2c(SCC(=O)Nc3ccc4c(c3)OCCO4)nc3ccccc3n12`, for which the Inhibition in assay [1] was -7.96%; in assay [2], 3.84%.
`COc1cccc(CN(c2ccccc2)S(=O)(=O)c2ccc3nncn3c2)c1`: the Inhibition is 6.2% in assay [1] and -8.56% in assay [2].
For `Cc1cccc(Cn2nc3n(CCc4ccccc4)c(=O)c4sccc4n3c2=O)c1`, in that order: -3.57% and -0.08%.
For `CCCCN(CC)c1ccc2nnc(CCc3nc(-c4ccc(OCc5ccccc5)cc4)no3)n2n1`, in that order: 4.18% and -2.08%.
The matching figures for `O=c1c2nn(Cc3cccc([N+](=O)[O-])c3)c(=O)n2ccn1-c1ccccc1`: -0.55% and -2.06%.
For the molecule `COc1cccc(-n2ccn3c(SCC(=O)Nc4ccc(Br)cc4)nnc3c2=O)c1`, the figures for the Inhibition in assay [1] and in assay [2] were -2.74% and -7.77%, respectively.
For `COc1cccc(CSc2nnc3c(=O)n(-c4ccc(Br)cc4)ccn23)c1`, in that order: 20.73% and -1.68%.
For the molecule `CCOC(=O)c1ccccc1NC(=O)Cn1c(=O)c2nnc(C(C)C)n2c2ccccc21`, the Inhibition in assay [1] was 9.86%; in assay [2] it was 0.49%.
The matching figures for `Cc1ccc(Oc2nccn3c(=O)n(CC(=O)Nc4cccc(Cl)c4)nc23)cc1`: -3.9% and -9.06%.
For `COc1ccc(OC)c(NC(=O)Cn2nc3c4cc(-c5ccc(C)c(C)c5)nn4ccn3c2=O)c1`, in that order: 0.06% and -4.32%.
The matching figures for `O=C(Cn1nc2ccc(SCc3ccc(Cl)cc3)nn2c1=O)Nc1ccc2c(c1)CCC2`: 2.54% and -5.73%.
For `Cc1ccc(F)cc1NC(=O)CSc1nnc2ccc(C(=O)Nc3cccc(F)c3)cn12`, the values for the Inhibition in assay [1] and in assay [2] were 13.04% and 0.82%, respectively.
Take `O=C(CSc1nnc2c3cc(-c4ccccc4)nn3ccn12)Nc1cccc(Br)c1`: the Inhibition is reported as 9.78% in assay [1] and 2.01% in assay [2].
Consider `COc1cc(NC(=O)Cn2nc3c(Oc4ccccc4)nccn3c2=O)cc(OC)c1`, for which the Inhibition was 11.4% in assay [1] and 1.31% in assay [2].
For `CCOC(=O)c1cccc(NC(=O)Cn2nc3c4cc(-c5ccc(C)c(C)c5)nn4ccn3c2=O)c1`, the results for the Inhibition in assay [1] and in assay [2] were -12.42% and -16.13%, respectively.
With `CC(C)c1nnc2c(SCC(=O)N3CCN(c4ccccc4F)CC3)nc3ccccc3n12`, the Inhibition in assay [1] was -2.06%; in assay [2], -6.39%.
As for `O=C(Cn1nc2n(Cc3ccccc3)c(=O)c3ccccc3n2c1=O)Nc1ccc2c(c1)OCO2`, the Inhibition in assay [1] is given as -3.15%; in assay [2], 1.74%.
As to `COc1ccc(CCn2c(=O)c3sccc3n3c(=O)n(CC(=O)c4ccccc4)nc23)cc1OC`, the Inhibition in assay [1] is given as 14.35%; in assay [2], 3.29%.
Regarding `CCOc1ccc(-n2ccn3c(SCC(=O)c4cc(C)c(C)cc4C)nnc3c2=O)cc1`, the figures for the Inhibition in assay [1] and in assay [2] were 7.6% and -6.02%, respectively.
Consider `Cc1ccc(-c2noc(Cn3nc4ccc(-c5ccccc5)nn4c3=O)n2)cc1`, for which the Inhibition is reported as -9.52% in assay [1] and -11.36% in assay [2].
On to `O=S(=O)(c1ccc2nncn2c1)N(Cc1cccc(F)c1)c1ccc2c(c1)OCCO2`, for which the Inhibition is given as 1.17% in assay [1] and -4.29% in assay [2].
For `COC(=O)c1cccc(NC(=O)Cn2nc3ccc(-c4ccccc4)nn3c2=O)c1`, in that order: -7.92% and -13.96%.
`Cc1ccc(NC(=O)Cn2nc3ccc(SC4CCCCC4)nn3c2=O)c(Cl)c1`: the Inhibition in assay [1] is given as -1.24%; in assay [2], -5.46%.

(Values after ChEMBL document CHEMBL4513146, “CO-ADD screening of Karazin Kharkiv National University (Ukraine) compounds”.)
